The whole screen tested about 65,000 compounds, of which about 2,100 (3.2%) showed an effect of 50% or more. The median lay at about -52%. The entries come from a sample that favours strong results as a whole.

The assay has as its system Plasmodium falciparum. Kind of assay: Screen against P. falciparum Asexual Blood Stage (ABS), at 5uM. The assay is classed as functional, Dd2. As to conditions: tested at 5 uM.
For the molecule `COc1ccc(C2CCCN2C(=O)NCCCn2ccnc2)cc1` (configuration not stated), the INHIBITION is 61.9%.
As to `CN(C)CC1CSCCCN1C(=O)Nc1ccc(C(C)(C)C)cc1` (configuration not stated), the INHIBITION was found to be -12.2%.
Turning to `CN(Cc1noc(C2CC2)n1)C1CCN(Cc2nnc(C3CC3)o2)C1` (configuration not stated), the INHIBITION stood at -122%.
The result for `CCNC(=O)N(C)C1CCN(Cc2ncc(C)c(OC)c2C)CC1` reads 69%; that for `Cc1ccc(C)c(S(=O)(=O)NC(=O)c2ccc(C)[nH]c2=O)c1`, -134%.
Turning to `CC(C)N1CCC(N2CCC(C(=O)N(C)C)CC2)CC1`, the INHIBITION was -45.6%.
As for `CNc1cc(C)nc(C2COCCN2Cc2csc(C)n2)n1` (configuration not stated), the INHIBITION was -146%.
As to `Cc1ccc(-c2cc(CN3CCc4cnc(C)nc4C3)on2)cc1`, the INHIBITION was determined as -29%.
As for `O=C(O)c1cc(-c2ccncc2F)cc(S(=O)(=O)N2CCCCCC2)c1`, the INHIBITION is -154%.
Regarding `Cc1csc2ncnc(N3CCC(Cn4cc(C(C)(C)O)nn4)CC3)c12`, the INHIBITION is listed as -46.7%.
Consider `O=C(C1CCS(=O)(=O)CC1)N1C[C@@H]2CC[C@H]1CN(Cc1ccccc1)C2`, for which the INHIBITION is -51.3%.
As to `COc1cc2c(cc1CNCc1cccnc1-n1cccn1)OC(C)C2` (configuration not stated), the INHIBITION amounted to 20.8%.
Take `Cc1nn(C)c(N(C)C)c1CNCc1ccc2c(c1)OCO2`: the INHIBITION is on record as 35.3%.
Take `CC(=O)Nc1nc(C(=O)N2CCCC(n3nc(C)nc3C)C2)cs1` (configuration not stated): the INHIBITION is -113%.
With `CN1C(Cn2cccn2)C[C@@H]2CN(Cc3nccs3)CC[C@@H]21` (some centres not stated), the INHIBITION is on record as -108%.
Consider `Cc1ccc(C2CCCN2CC(=O)N(CCC#N)c2ccccc2)cc1` (configuration not stated), for which the INHIBITION turned out to be 62.4%.
In the case of `COC[C@@]12CCO[C@@H]1CCN(Cc1ccc(C)s1)C2`, the INHIBITION is -35.8%.
As for `CCCC1CCCN(Cc2csc(-c3cnn(C)c3)n2)CC1` (configuration not stated), the INHIBITION came out at 54.1%.
For the molecule `Clc1ccc(CN(CCN2CCOCC2)Cc2cccnc2)cc1Cl`, the INHIBITION is on record as 53.8%.
The result for `N#Cc1ccc(CNc2cnn(CCN3CCOCC3)c2)cc1` reads -16.7%; that for `COc1c(CNC2CCc3ccccc32)c(C)nn1C` (configuration not stated), 33.9%.
In the case of `CC(NC(=O)N1CCN(c2cccs2)CC1)c1ccc(C#N)cc1` (configuration not stated), the INHIBITION turned out to be 63.2%.
The result for `Cn1ncc2c(NC3CCCN(C(=O)C4CC4)C3)nc(C(C)(C)C)nc21` (configuration not stated) reads -74%; that for `CC(c1cccs1)N(C)Cc1cnc(-c2ccccn2)nc1` (configuration not stated), -132%.
As to `CC(C)(O)CN1CCN(C(=O)c2cnn(-c3ccccc3F)c2)CC1`, the INHIBITION came to -73.1%.
For the molecule `NC(C(=O)N1CCSc2ccccc2C1)c1ccccc1` (configuration not stated), the INHIBITION is 60.9%.
As for `Cc1cc(C2CCCN(CCc3ccc4c(c3)CCO4)C2)n[nH]1` (configuration not stated), the INHIBITION is on record as -25.4%.
Consider `CN(C)C1Cc2ccccc2N(S(=O)(=O)c2ccc(C#N)cc2)C1` (configuration not stated), for which the INHIBITION is reported as 49.9%.
With `CSC(C)(C)CNC(=O)NC1CCN(CC2CC2)C1` (configuration not stated), the INHIBITION was -35.8%.
For `Cc1nc(CN2CCN(C3CCOC3)Cc3cccnc32)cs1` (configuration not stated), the INHIBITION is listed as -78.6%.
The result for `c1cnc(N2CCOC3(CCN(CC4CCCCC4)CC3)C2)nc1` reads 57.2%.
Turning to `Cc1ccc(CN(Cc2cccnc2)C2CC(C)(C)NC(C)(C)C2)s1`, the INHIBITION came out at 69.6%.
The result for `CN1CCc2cc(C(CNS(=O)(=O)c3cccs3)N3CCCC3)ccc21` (configuration not stated) reads 15.5%; that for `COc1cccc(-c2ccnc(C3CCNCC3)c2)c1`, -73.8%; that for `O=S(=O)(Cc1ccc(F)cc1)NCc1nnc2n1CCC2`, -90.9%.
On to `CN(C)c1cc2c(nn1)CCN(C(=O)C1Cc3ccccc3O1)C2` (configuration not stated), for which the INHIBITION is listed as -78.5%.
Consider `COc1ccc(C(C)NC(=O)C2CCN(S(C)(=O)=O)CC2)cc1C` (configuration not stated), for which the INHIBITION is reported as -118%.
Consider `CCOCCN1CCN(C=C2NN=C(c3occc3C)O2)CC1`, for which the INHIBITION is on record as -7.75%.
Turning to `COc1nccc(N2CC[C@@H](N3CCCCCC3)[C@H](O)C2)c1C#N`, the INHIBITION stood at 52.3%.
Take `CSCCN1CCC(NC(=O)c2cccc(C3CCCNC3)c2)CC1` (configuration not stated): the INHIBITION is -131%.
For the molecule `CCc1noc(CN2CCN(CCO)CC2)n1`, the INHIBITION is reported as -176%.
On to `O=C(NCC1CC1)[C@@H]1CCO[C@@H]2CCN(Cc3ccsc3)C[C@H]21`, for which the INHIBITION stood at 50.9%.
With `CC(NC(=O)N1CCCN(Cc2cccs2)CC1)c1cccnc1` (configuration not stated), the INHIBITION was -63.5%.
For the molecule `Cc1c(C(C)NC(=O)N2CCN(C3CCCC3)CC2)cnn1C` (configuration not stated), the INHIBITION is reported as -70.2%.
`CCC(CC)C(=O)NCC1(NC(C)c2ccccc2)CCOCC1` (configuration not stated): the INHIBITION is -6.09%.
Consider `CC(C)c1ccc(NC(=O)Cn2cc(I)cn2)cc1`, for which the INHIBITION is on record as -19%.
Consider `Cc1cc(-c2cnc(N3CCNC(=O)C3)nc2-c2ccncc2)on1`, for which the INHIBITION is -43.2%.
`Cc1cnn(C2CN(c3ccccc3S(=O)(=O)C(F)(F)F)C2)c1`: the INHIBITION is given as -111%.
As for `CC(C)(C)CN1CCCC12CCN(S(=O)(=O)c1ccccc1)C2` (configuration not stated), the figure is 32.5%; as for `COc1ccc(Cn2nnnc2SCC2CCCN(C)C2)cc1` (configuration not stated), 59.9%.
As to `Cc1nc2c(c(N(C)Cc3ccccc3-n3cccn3)n1)CCNCC2`, the INHIBITION stood at -3.02%.
The result for `CN(C)C(=O)NC[C@@H]1OC[C@H]2CN(Cc3cccc(F)c3)CC[C@H]21` reads -66.7%.

For the origin of these results see ChEMBL document CHEMBL4513216, “Probing the Open Global Health Chemical Diversity Library for Multistage-Active Starting Points for Next-Generation Antimalarials” (ACS Infect Dis, 2020).
